Bioassay records: PubChem, National Center for Advancing Translational Sciences (NCATS)
Compounds with a hit are over-represented: about 1.8% of the library has one in this group of screens.
TrxR1 inh = inhibitors of rat thioredoxin reductase 1; O89049; recombinant rTrxR1, NADPH fluorescence consumption, selenite substrate; Potency, µM (doses to about 114 µM), inactives show top-dose activity change, negative = inhibition, hits mostly inhibitors; 390,000 compounds, 1% hits; also: nearly all actives have a fitted effect of over 65% in size
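Rat TrxR1 (90 nM in the dispensed reagent) was pre-reduced with 400 uM NADPH for 5 min at room temperature, then incubated with compound for 15 min. After 400 uM selenite was added, NADPH fluorescence (Ex 340/Em 450 nm) was followed for 8 min.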
GCN5L2 inh = inhibitors of human GCN5L2 histone acetyltransferase; 390,000 compounds, 0.21% hits; GCN5L2 HAT assay, ThioGlo1 CoA-SH fluorescence; Q92830; Potency, µM (series often up to 58.9 µM), for inactives: at the top dose activity change, negative = inhibition, usual class: inhibitors; AID 504327
Target sequence (Q92830 whole entry, looked up): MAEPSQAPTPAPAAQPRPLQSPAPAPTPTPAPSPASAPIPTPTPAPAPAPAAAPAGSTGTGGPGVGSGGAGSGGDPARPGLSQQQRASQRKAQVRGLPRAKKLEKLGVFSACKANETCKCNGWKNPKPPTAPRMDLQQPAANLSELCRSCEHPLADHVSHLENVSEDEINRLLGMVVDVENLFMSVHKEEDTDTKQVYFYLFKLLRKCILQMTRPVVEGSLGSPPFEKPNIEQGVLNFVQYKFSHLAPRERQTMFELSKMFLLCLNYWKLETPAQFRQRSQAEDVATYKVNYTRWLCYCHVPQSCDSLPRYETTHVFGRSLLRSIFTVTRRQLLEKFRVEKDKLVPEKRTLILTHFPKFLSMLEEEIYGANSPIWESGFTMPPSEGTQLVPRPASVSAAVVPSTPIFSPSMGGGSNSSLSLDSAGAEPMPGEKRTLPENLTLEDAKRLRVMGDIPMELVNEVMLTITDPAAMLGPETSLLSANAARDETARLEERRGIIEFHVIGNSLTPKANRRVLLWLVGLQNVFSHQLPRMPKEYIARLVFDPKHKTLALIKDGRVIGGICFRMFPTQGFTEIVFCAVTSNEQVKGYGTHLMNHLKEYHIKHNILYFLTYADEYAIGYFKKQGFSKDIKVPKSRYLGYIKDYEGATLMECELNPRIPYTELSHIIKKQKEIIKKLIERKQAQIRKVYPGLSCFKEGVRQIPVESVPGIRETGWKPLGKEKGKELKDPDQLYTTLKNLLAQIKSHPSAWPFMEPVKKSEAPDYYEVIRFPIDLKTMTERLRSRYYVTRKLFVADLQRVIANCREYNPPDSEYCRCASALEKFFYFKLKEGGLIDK
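Enzyme at 20nM final was mixed with library compounds for 15 min at room temperature. Peptide H3(1-25) at 75uM, acetyl-CoA at 70uM and ThioGlo1 at 50uM were then added. Plates were read immediately and after 20 min (Ex340nm/Em540nm).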
TrxR1 substrate = is turned over as a substrate by rat TrxR1 | O89049 | purified TrxR1 substrate turnover, NADPH consumption readout | Potency, µM (titrated, usually from 114 µM), for inactives: at the highest dose activity change, negative = substrate turnover | 390,000 compounds, 0.01% hits; also: nearly all actives have a fitted effect of over 50% in size
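Rat TrxR1, dispensed at 90 nM, was prereduced with 400 uM NADPH (final) for 5 min at ~22 deg C, then incubated with compound 15 min before 400 uM selenite. A first-read NADPH fluorescence drop versus no-compound background flagged substrates.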
VDR inhibitor = blocks the human vitamin D receptor; Potency, µM, inactives show max response, negative = inhibition, most hits filed as inhibitors; 400,000 compounds, 0.93% hits; P11473; VDR-SRC2-3 peptide fluorescence polarization, 2 h; AID 504847
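Fluorescence polarization assay of small-molecule disruption of VDR binding to coregulator peptide SRC2-3. Compounds and controls pin-transferred, then read after 2 h incubation at ambient room temperature.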
* = called active by the depositor; ? = inconclusive; nt = not tested or not shown; ! = not active in a repeat; [ ] = dose if it differs, or a comment. Calls follow the shape of the dose curve; as a rule, active = well fitted curve in the direction sought with a large enough effect; inconclusive = small, poorly fitted or top-dose-only effect, or another doubt; inactive = no such curve, though single readings can be large; an effect the other way counts as inactive or inconclusive. % is scaled to controls: 0 for no effect and ±100 for the full control effect; potency is read from the fitted curve at half-maximal effect.

SMILES	TrxR1 inh	GCN5L2 inh	TrxR1 substrate	VDR inhibitor
O=[N+]([O-])c1ccc(O/N=[N+](\[O-])N2CCN(c3ccccc3)CC2)c([N+](=O)[O-])c1	32µM*	nt	-7%	nt
O=C(O)c1ccc2c(c1)C1C=CCC1C(c1ccncc1)N2 (configuration not stated)	-2%	2%	-3%	19%
C=C1C(=O)OC2C1CC/C(C)=C/CCC1(C)OC21 (configuration not stated)	nt	-14%	nt	?
N#Cc1ccc(C(=O)CN2CCN(c3ccccc3)CC2)cc1	50µM*	-1%	6%	3%
O=C(O)c1[nH]c2ccccc2c1C(c1cc(Cl)cc([N+](=O)[O-])c1O)c1c(C(=O)O)[nH]c2ccccc12	-22%	?	-10%	79µM*
O=C(C[n+]1cccc2cccc(O)c21)c1ccc(Br)cc1	21%	nt	1%	nt
COC/C=C/C1=CC2=CC(=O)C(C)(OC(=O)C3CCCC3)C(=O)C2=CO1 (configuration not stated)	13µM*	14%	10%[57.1 µM]	?
CC1C/C(=C/c2cccs2)C(=O)/C(=C/c2cccs2)C1 (configuration not stated)	?	-5%	-12%	5%
COc1ccc2[nH]cc(CCNc3ncncc3-c3ccc(N(C)C)cc3)c2c1	nt	-17%	nt	-4%
O=c1c2c([N+](=O)[O-])cc([N+](=O)[O-])cc2sn1Cc1ccccc1	?	1.3µM*	-11%	22µM*
O=C1CSC(=S)N1/N=C/C=C/c1ccccc1	28µM*	-28%	-7%	-5%
CC(C)Cc1ccc([C@@H](C)C(=O)NS(C)(=O)=O)cc1	nt	7%	nt	?
Cc1snc(SCC(=O)c2ccc([N+](=O)[O-])cc2)c1C#N	?	6.3µM*	0%	?
CCn1c(=S)[nH]c2c(=O)n(C)c(=O)n(C)c21	-13%[2.29 µM]	nt	4%[57.1 µM]	50µM*
CCOc1cccc2sc(NC(=O)CCS(=O)(=O)c3ccccc3)nc12	4%	-4%	-1%	-2%
Cc1cc(C)nc(SSc2nc(C)cc(C)n2)n1	-10%	?	-6%	7.1µM*
COc1ccccc1CNc1ccnc(-c2ccccc2C(F)(F)F)n1	nt	-12%	nt	0%
C=C(NNC(C)=O)c1ccc(O)cc1	-6%	nt	43%	nt
COc1ccc(C2(CNC(=O)/C=C/c3ccco3)CCCC2)cc1OC	3.5µM*	?	5%	?
CCCCN(CCCC)c1nc2ccccc2nc1C(C#N)C(=O)NCCCOC (configuration not stated)	40µM*	-15%	4%	9%
Cn1ccnc1SCc1cccc([N+](=O)[O-])c1	-5%	-3%	-9%	20%
COC(=O)c1ccc(NC(=O)CC2C(=O)N(c3ccccc3)C(=O)N2C2CCCC2)cc1 (configuration not stated)	26%[57.1 µM]	-16%	-3%[57.1 µM]	0%
N[C@H](C(=O)O)[C@H](Cc1ccccc1)C(=O)O	8%[57.1 µM]	-2%	9%[57.1 µM]	6%
CN1CCCN(S(=O)(=O)c2ccccc2)CC1	14%[57.1 µM]	1%	?	-5%
Cc1cc(=O)n(C(C)C(=O)N2CCCc3ccccc32)c2c1c(C)nn2-c1ccccc1 (configuration not stated)	3%[57.1 µM]	-10%	-7%[57.1 µM]	8%
SMILES	TrxR1 inh	GCN5L2 inh	TrxR1 substrate	VDR inhibitor
Cc1cccc(OCC(=O)Nc2c(C)ccc3nsnc23)c1C	7%	-5%	12%	9%
COc1cc2nc(N3CCN(C)CC3)nc(NC3CCN(C)CC3)c2cc1OC	?	nt	88%	nt
CSc1ccc2nnc(-c3ccc(C)cc3)n2n1	21%	nt	13%	24%
CC(=O)c1ccc(NC(=O)c2cnn3c2NC(=C2CC2)C=C3C(F)F)cc1	6%	nt	17%	nt
COc1ccc(CN2CCNC(=O)C2CC(=O)NCc2cc(C)n(C)n2)c(F)c1 (configuration not stated)	40µM*	-1%	1%	-4%
O=C(NCc1ccco1)C1Cc2ccccc2CN1S(=O)(=O)c1ccccc1F (configuration not stated)	16µM*	nt	-1%	?
CCOc1cc(CNC(=O)c2ccc3c(c2)N(C)C(=O)C2CCCCN32)ccc1OC (configuration not stated)	21%[57.1 µM]	-6%	0%[57.1 µM]	3%
Cn1cnc([N+](=O)[O-])c1C(=O)Nc1cccc([N+](=O)[O-])c1	-2%	?	3%[0.0914 µM]	2%
Fc1ccc(Nc2ncncc2-c2ccoc2)cc1	nt	-13%	nt	32µM*
COc1ccc(NC(=S)Nc2ncccc2C)c(OC)c1	1.8µM*	-4%	6%	7%
COc1cccc(NC(=O)CSc2ccc(-c3ccco3)nn2)c1	28µM*	-21%	5%	-26%
Cc1ccc(/C=C2\CCC3=C2OC(N)=C(C#N)C3c2ccc(C)cc2)cc1 (configuration not stated)	50µM*	5%	-9%	?
CC1(C)C(=O)C=C[C@]2(C)C1CC(=O)[C@]1(C)C2CC[C@@]2(C)C(c3ccoc3)OC(=O)C3O[C@@]321 (some centres not stated)	nt	-13%	nt	20µM*
COC1=C/C(=C/c2c(O)c(C#N)c3ccccn23)C=CC1=O	13µM*	4%	-7%	?
CCCCC[C@H](O)/C=C/[C@H]1C(=O)C=C[C@@H]1C/C=C\CCCC(=O)O	nt	-2%	nt	32µM*
CCOC(=O)CSc1nc2sc(C)c(C)c2c(=O)[nH]1	1%	-1%	-3%	-5%
O=c1[nH]c(Sc2ccc([N+](=O)[O-])cc2[N+](=O)[O-])nc2ccccc12	3.2µM*	nt	-5%	?
O=C(CSc1nnc2ccc3ccccc3n12)Nc1ccccc1Cl	7%	-16%	2%	6%
Cc1ccc(-c2nc(N)s[n+]2-c2ccccc2)cc1	-13%	6.3µM*	-8%	-25%
COc1cc2nc(CCNCc3ccccc3)nc(NC3CCN(C)CC3)c2cc1OC	?	nt	-4%	nt
O=C(CSc1nc2c(cnn2-c2ccc(F)cc2)c(=O)[nH]1)Nc1ccccc1C(F)(F)F	14%	2%	15%[2.29 µM]	-4%
CC(C)CC(NC(=O)OCc1ccccc1)C(=O)NC(Cc1ccccc1)C(=O)CCl (configuration not stated)	-8%[11.4 µM]	nt	15%[57.1 µM]	71µM*
CCOC(=O)c1ccc(NC(=O)c2c(NCc3cccs3)sc3c2CCCCC3)cc1	?	22µM*	-8%[57.1 µM]	?
CCCN1CCCc2cc(CN)ccc21	?	-8%	19%	28µM*
C=C1C=C(C(F)F)n2ncc(C(=O)N3CCCCC3)c2N1	3%	nt	-1%	nt
CNc1nc(-c2ccccc2)[n+](-c2ccc(C)cc2)s1	-37%	7.9µM*	-22%[57.1 µM]	?
CN(C)C(=O)COc1ccccc1C(=O)OCC(=O)Nc1ccc(Oc2ccc(Br)cc2)cc1	21%	nt	7%	nt
CCOC(=O)c1cc(C#N)c(SC(C(=O)N2CCCCC2)c2ccccc2)nc1C (configuration not stated)	?	nt	-7%	nt
